{"source": "PubChem BioAssay AID1159580", "about": "(chemical genetic matrix, 2015)", "test": "chemical genetic growth profiling, strain panel (AID 1159580);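 note: tested at 20 µM; growth read once vehicle control cultures reached saturation at 30 °C; 1 = growth at the plate median or of vehicle wells; lower values mean less growth of the strain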", "details": "S. cerevisiae deletion strains, growth OD", "key": {"[1]": {"details": "locus YAL040C, strain CLN3, active compounds read low"}, "[2]": {"details": "locus YCL061C, strain MRC1 (second series), active compounds read low"}, "[3]": {"details": "locus YDR363W, strain ESC2, active compounds read low"}, "[4]": {"details": "locus YER002W, strain NOP16, active compounds read low"}, "[5]": {"details": "locus YMR307W, strain GAS1, active compounds read low"}, "[6]": {"details": "locus YNL175C, strain NOP13, active compounds read low"}, "[7]": {"details": "locus YNL197C, strain WHI3, active compounds read low"}, "[8]": {"details": "locus YNL224C, strain SQS1, active compounds read low"}, "[9]": {"details": "locus YNL322C, strain KRE1, active compounds read low"}, "[10]": {"details": "locus YOR083W, strain WHI5 (second series), active compounds read low"}, "[11]": {"details": "locus YPL055C, strain LGE1, active compounds read low"}}, "note": "About 2,000 (36%) of roughly 5,500 compounds were called active. About 18% were inconclusive and are not listed. This is one part of the list. A number with no mark means an inactive call. Cut-off read from the data, not from the text of the source: active = normalized growth mostly below about 0.91 (no sharp cut-off); inconclusive = no clear call, values can overlap the other calls; inactive = mostly above about 0.92."}
{"smiles": "Cc1ccc(C)c(CSc2nc(C3CCCCC3)c(C#N)c(=O)[nH]2)c1", "values": [{"measurement": "normalized growth", "setting": "locus YAR019C, strain CDC15, active compounds read low", "value": 0.979}, {"measurement": "normalized growth", "setting": "locus YBL105C, strain PKC1, active compounds read low", "value": 0.975}, {"measurement": "normalized growth", "setting": "locus YBR135W, strain CKS1, active compounds read low", "value": 0.964}, {"measurement": "normalized growth", "setting": "locus YBR136W, strain MEC1, active compounds read low", "value": 0.98}, {"measurement": "normalized growth", "setting": "locus YBR160W, strain CDC28, active compounds read low", "value": 0.98}, {"measurement": "normalized growth", "setting": "locus YDL017W, strain CDC7, active compounds read low", "value": 0.981}, {"measurement": "normalized growth", "setting": "locus YDL028C, strain MPS1, active compounds read low", "value": 0.985}, {"measurement": "normalized growth", "setting": "locus YDL101C, strain DUN1, active compounds read low", "value": 0.983}, {"measurement": "normalized growth", "setting": "locus YDL108W, strain KIN28, active compounds read low", "value": 0.985}, {"measurement": "normalized growth", "setting": "locus YDL132W, strain cdc53, active compounds read low", "value": 0.973}, {"measurement": "normalized growth", "setting": "locus YDL214C, strain PRR2, active compounds read low", "value": 1}, {"measurement": "normalized growth", "setting": "locus YDR052C, strain DBF4, active compounds read low", "value": 0.968}, {"measurement": "normalized growth", "setting": "locus YDR054C, strain cdc34, active compounds read low", "value": 0.983}, {"measurement": "normalized growth", "setting": "locus YDR226W, strain ADK1, active compounds read low", "value": 0.984}, {"measurement": "normalized growth", "setting": "locus YDR477W, strain SNF1, active compounds read low", "value": 1}, {"measurement": "normalized growth", "setting": "locus YER123W, strain YCK3, active compounds read low", "value": 1.01}, {"measurement": "normalized growth", "setting": "locus YER133W, strain GLC7, active compounds read low", "value": 1.01}, {"measurement": "normalized growth", "setting": "locus YFL009W, strain cdc4, active compounds read low", "value": 0.981}, {"measurement": "normalized growth", "setting": "locus YFL029C, strain CAK1, active compounds read low", "value": 0.983}, {"measurement": "normalized growth", "setting": "locus YFR003C, strain YPI1, active compounds read low", "value": 0.98}, {"measurement": "normalized growth", "setting": "locus YFR019W, strain FAB1, active compounds read low", "value": 0.992}, {"measurement": "normalized growth", "setting": "locus YFR028C, strain CDC14, active compounds read low", "value": 0.975}, {"measurement": "normalized growth", "setting": "locus YGR040W, strain KSS1, active compounds read low", "value": 1.02}, {"measurement": "normalized growth", "setting": "locus YGR052W, strain FMP48, active compounds read low", "value": 1.11}, {"measurement": "normalized growth", "setting": "locus YGR092W, strain DBF2, active compounds read low", "value": 0.987}, {"measurement": "normalized growth", "setting": "locus YHR030C, strain SLT2, active compounds read low", "value": "1.18 [resistant] (active)"}, {"measurement": "normalized growth", "setting": "locus YHR079C, strain IRE1, active compounds read low", "value": 1.12}, {"measurement": "normalized growth", "setting": "locus YHR082C, strain KSP1, active compounds read low", "value": 1.14}, {"measurement": "normalized growth", "setting": "locus YHR205W, strain SCH9, active compounds read low", "value": 0.988}, {"measurement": "normalized growth", "setting": "locus YIL147C, strain SLN1, active compounds read low", "value": 0.971}, {"measurement": "normalized growth", "setting": "locus YJL095W, strain BCK1, active compounds read low", "value": 1.12}, {"measurement": "normalized growth", "setting": "locus YJL128C, strain PBS2, active compounds read low", "value": 0.981}, {"measurement": "normalized growth", "setting": "locus YJL157C, strain FAR1, active compounds read low", "value": 1}, {"measurement": "normalized growth", "setting": "locus YJR016C, strain ILV3, active compounds read low", "value": 0.989}, {"measurement": "normalized growth", "setting": "locus YJR066W, strain TOR1 (second series), active compounds read low", "value": 0.99}, {"measurement": "normalized growth", "setting": "locus YJR066W, strain TOR1, active compounds read low", "value": 1.17}, {"measurement": "normalized growth", "setting": "locus YKL048C, strain ELM1, active compounds read low", "value": 0.98}, {"measurement": "normalized growth", "setting": "locus YKL067W, strain YNK1, active compounds read low", "value": 0.98}, {"measurement": "normalized growth", "setting": "locus YKL101W, strain HSL1, active compounds read low", "value": 0.992}, {"measurement": "normalized growth", "setting": "locus YKL193C, strain SDS22, active compounds read low", "value": 0.97}, {"measurement": "normalized growth", "setting": "locus YKL203C, strain TOR2, active compounds read low", "value": 1.09}, {"measurement": "normalized growth", "setting": "locus YLR113W, strain HOG1, active compounds read low", "value": 1.06}, {"measurement": "normalized growth", "setting": "locus YLR133W, strain CKI1, active compounds read low", "value": 0.984}, {"measurement": "normalized growth", "setting": "locus YLR403W, strain SFP1, active compounds read low", "value": 0.999}, {"measurement": "normalized growth", "setting": "locus YML070W, strain DAK1, active compounds read low", "value": 1}, {"measurement": "normalized growth", "setting": "locus YMR001C, strain CDC5, active compounds read low", "value": 0.971}, {"measurement": "normalized growth", "setting": "locus YMR205C, strain PFK2 (second series), active compounds read low", "value": 0.99}, {"measurement": "normalized growth", "setting": "locus YMR277W, strain FCP1, active compounds read low", "value": 0.978}, {"measurement": "normalized growth", "setting": "locus YNL006W, strain LST8, active compounds read low", "value": 0.978}, {"measurement": "normalized growth", "setting": "locus YNL020C, strain ARK1, active compounds read low", "value": 0.982}, {"measurement": "normalized growth", "setting": "locus YNL161W, strain CBK1, active compounds read low", "value": 0.984}, {"measurement": "normalized growth", "setting": "locus YNL183C, strain NPR1, active compounds read low", "value": 1.11}, {"measurement": "normalized growth", "setting": "locus YNL207W, strain RIO2, active compounds read low", "value": 0.995}, {"measurement": "normalized growth", "setting": "locus YNL222W, strain SSU72, active compounds read low", "value": 0.972}, {"measurement": "normalized growth", "setting": "locus YNL307C, strain MCK1 (second series), active compounds read low", "value": 0.996}, {"measurement": "normalized growth", "setting": "locus YOL078W, strain AVO1, active compounds read low", "value": 0.982}, {"measurement": "normalized growth", "setting": "locus YOL136C, strain PFK27, active compounds read low", "value": 1.01}, {"measurement": "normalized growth", "setting": "locus YOR061W, strain CKA2, active compounds read low", "value": 0.996}, {"measurement": "normalized growth", "setting": "locus YOR119C, strain RIO1, active compounds read low", "value": 1.04}, {"measurement": "normalized growth", "setting": "locus YOR231W, strain MKK1, active compounds read low", "value": 1.1}, {"measurement": "normalized growth", "setting": "locus YOR329C, strain SCD5, active compounds read low", "value": 0.985}, {"measurement": "normalized growth", "setting": "locus YPL031C, strain PHO85, active compounds read low", "value": 1.01}, {"measurement": "normalized growth", "setting": "locus YPL153C, strain RAD53, active compounds read low", "value": 1.01}, {"measurement": "normalized growth", "setting": "locus YPL204W, strain HRR25, active compounds read low", "value": 1}, {"measurement": "normalized growth", "setting": "locus YPL209C, strain IPL1, active compounds read low", "value": 0.988}, {"measurement": "normalized growth", "setting": "locus YPL256C, strain CLN2, active compounds read low", "value": 1.12}, {"measurement": "normalized growth", "setting": "locus YPR025C, strain CCL1, active compounds read low", "value": 0.973}, {"measurement": "normalized growth", "setting": "locus YPR106W, strain ISR1, active compounds read low", "value": 0.987}, {"measurement": "normalized growth", "setting": "locus YPR111W, strain DBF20, active compounds read low", "value": 0.977}, {"measurement": "normalized growth", "setting": "strain NNK1, active compounds read low", "value": 0.994}, {"measurement": "normalized growth", "setting": "strain TSCII, active compounds read low", "value": 0.981}]}
{"smiles": "NCc1cc(=O)[nH]o1", "values": [{"measurement": "normalized growth", "setting": "[1]", "value": 1.05}, {"measurement": "normalized growth", "setting": "[2]", "value": 1}, {"measurement": "normalized growth", "setting": "[3]", "value": 1.01}, {"measurement": "normalized growth", "setting": "[4]", "value": 1.02}, {"measurement": "normalized growth", "setting": "[5]", "value": 1}, {"measurement": "normalized growth", "setting": "[6]", "value": 1}, {"measurement": "normalized growth", "setting": "[7]", "value": 1.02}, {"measurement": "normalized growth", "setting": "[8]", "value": 1.01}, {"measurement": "normalized growth", "setting": "[9]", "value": 1.01}, {"measurement": "normalized growth", "setting": "[10]", "value": 1}, {"measurement": "normalized growth", "setting": "[11]", "value": 1.01}, {"measurement": "normalized growth", "setting": "locus YPL241C, strain CIN2, active compounds read low", "value": 0.989}]}
{"smiles": "c1cnc(N2CCN(Cc3ccc4c(c3)OCO4)CC2)nc1", "values": [{"measurement": "normalized growth", "setting": "locus YAL013W, strain DEP1, active compounds read low", "value": 0.95}, {"measurement": "normalized growth", "setting": "[1]", "value": 0.967}, {"measurement": "normalized growth", "setting": "[2]", "value": 0.982}, {"measurement": "normalized growth", "setting": "locus YDR150W, strain NUM1, active compounds read low", "value": 0.996}, {"measurement": "normalized growth", "setting": "[3]", "value": 0.988}, {"measurement": "normalized growth", "setting": "[4]", "value": 0.988}, {"measurement": "normalized growth", "setting": "locus YGR078C, strain PAC10, active compounds read low", "value": 0.993}, {"measurement": "normalized growth", "setting": "[5]", "value": 0.999}, {"measurement": "normalized growth", "setting": "[6]", "value": 1}, {"measurement": "normalized growth", "setting": "[7]", "value": 0.976}, {"measurement": "normalized growth", "setting": "[8]", "value": 0.985}, {"measurement": "normalized growth", "setting": "[9]", "value": 0.979}, {"measurement": "normalized growth", "setting": "[10]", "value": 0.985}, {"measurement": "normalized growth", "setting": "[11]", "value": 0.991}]}
